This is part of a sample that, as a whole, favours compounds with a hit. Of some 83,000 tested, about 20% had one in any assay.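 48-hour exposure, single concentration, 96-well plates; percent growth endpoint where 0 means no net growth. Active: below 10.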 The source made the active and inactive calls.

This experiment has as its system MDA-MB-468 breast. As to the kind of experiment: NCI-60 one-dose screen, 48 h (100 = growth as untreated, 0 = no growth, -100 = all killed). As to conditions: 10 µM unless noted.
For `Nc1ncc(-c2ccc(NS(=O)(=O)c3ccc(Cl)c(Cl)c3)cc2)[nH]1`, the growth is 90.1% (inactive). As to `COc1cc(-c2cc(-c3cccs3)c(C#N)c(N3CCOCC3)n2)cc(OC)c1OC`, the growth is 55% (inactive). Turning to `N#CC1=C(N)Oc2c(c(=O)[nH]c3ccc(Cl)cc23)C12C(=O)c1ccccc1C2=O`, the growth was 96.6% (inactive).

The values above are taken from PubChem BioAssay (NCI).
